# Results with a measured potency or affinity are listed apart.
# Columns and labels:
# Klebsiella pneumoniae = conditions: Concentration 32 ug.mL-1;; ASSAY_TEST Inhibition of Bacterial Growth; detection method Absorption (OD600); MEDIA CAMHB; plate type 384well; NBS; CORNING #3640; time 18 hr
# Candida albicans = conditions: Concentration 32 ug.mL-1; ASSAY_TEST Inhibition of Fungal Growth; detection method Absorption (OD530)
# Cryptococcus neoformans = conditions: Concentration 32 ug.mL-1; ASSAY_TEST Inhibition of Fungal Growth; detection method Resazurin; Absorption (OD600-OD570); plate type 384well; NBS; CORNING #3640
SMILES,Inhibition (Klebsiella pneumoniae) [%],Inhibition (Candida albicans) [%],Inhibition (Cryptococcus neoformans) [%]
Cc1cc(C)c(NC(=O)Cn2nc3c4c5c(sc4ncn3c2=O)CCCC5)c(C)c1,7.2,39.7,-18.32
Cc1cccc(NC(=O)Cn2nc3c(SCc4ccc(Cl)cc4)nccn3c2=O)c1C,15.65,5.99,-31.05
O=C(Cn1nc2nc(Nc3ccc(F)cc3)ccn2c1=O)N1CCCC1,10.98,0.53,-8.71
Cc1nnc2ccc(S(=O)(=O)N(Cc3ccccc3F)c3cc(F)cc(F)c3)cn12,-4.61,2.54,-9.43
COc1ccc(-c2cc3c4nn(CC(=O)Nc5cc(OC)cc(OC)c5)c(=O)n4ccn3n2)cc1,0.53,33.73,-18.18
Cc1nnc2c(SCC(=O)Nc3ccc(F)cc3F)nc3ccccc3n12,16.48,0.69,-22.98
Cc1ccc(NC(=O)Cn2nc3c4cc(-c5ccc(C)c(C)c5)nn4ccn3c2=O)cc1,12.57,8.44,-14.13
O=C(Cn1nc2ccc(Sc3cccc(F)c3)nn2c1=O)NCc1ccc(C(F)(F)F)cc1,8.35,1.44,-8.13
CCOC(=O)c1ccccc1NC(=O)Cn1c(=O)c2nnc(C(C)C)n2c2ccccc21,12,1.04,-21.33
Cc1ccc(-c2cc3c4nnc(SCC(=O)Nc5cccc(Cl)c5C)n4ccn3n2)cc1,-0.41,0.76,-8.53
CCOC(=O)c1ccccc1NC(=O)Cn1nc2c3sc(N4CCCC4)nc3ncn2c1=O,9.28,9.32,-6
C=Cc1ccc(CN(c2ccc(C(C)C)cc2)S(=O)(=O)c2cccn3c(C)nnc23)cc1,4.48,1.49,-4.15
Cc1ccc(NC(=O)CSc2nnc3c(=O)n(-c4ccccc4)ccn23)c(C)c1,-2.79,2.18,-11.34
Cc1ccc(NC(=O)Cn2nc3ccc(SC(C)(C)C)nn3c2=O)c(Cl)c1,7.92,7.14,-20.56
COc1cccc(Sc2nc3ccccc3n3c(=O)n(CC(=O)Nc4cccc(C#N)c4)nc23)c1,5.87,14.41,-21.13
Cc1ccc(NC(=O)Cn2nc3c(Oc4ccccc4Cl)nccn3c2=O)cc1F,12.22,0.49,-9.07
COc1ccccc1-n1ccn2c(SCC(=O)c3ccc(C)cc3C)nnc2c1=O,6.45,3.89,-10.37
Cc1cccc(N(Cc2ccccc2F)S(=O)(=O)c2ccc3nncn3c2)c1,-1.12,0.03,-7.87
O=C(CSc1nnc2c(=O)n(-c3ccccc3)ccn12)c1ccc(F)cc1,11,4.07,-7.83
O=S(=O)(c1cccn2cnnc12)N(Cc1cccc(Cl)c1)c1ccc(F)cc1,7.99,-0.14,-8.04
O=S(=O)(c1ccc2nncn2c1)N(Cc1cccc(F)c1)c1ccc(F)c(F)c1,13.11,5.52,-5.3
Cc1ccc(N(Cc2cc(F)cc(F)c2)S(=O)(=O)c2cccn3c(C)nnc23)cc1,11.68,5.37,-9.88
Cc1ccc(NC(=O)Cn2nc3ccc(SC(C)C)nn3c2=O)c(C)c1,11.09,2.8,-5.46
CCc1nnc2c(S(=O)(=O)N(Cc3ccc(OC)c(F)c3)c3ccccc3)cccn12,7.72,-1.05,-3.11
Cc1ccc(-c2ccc3nn(CC(=O)Nc4ccc(Cl)cc4)c(=O)n3n2)cc1C,17.23,0.13,-13.82
COc1ccc(NC(=O)Cn2nc3nc(Nc4ccc(F)cc4)ccn3c2=O)cc1Cl,7.26,4.14,-6.17
Cc1ccc(-c2cc3c4nn(CC(=O)Nc5ccc(F)cc5Cl)c(=O)n4ccn3n2)cc1,2.7,1.88,-28.25
COc1cccc(-n2ccn3c(SCc4cc(C)ccc4C)nnc3c2=O)c1,8.78,2.61,-5.92

# From ChEMBL document CHEMBL4513146, “CO-ADD screening of Karazin Kharkiv National University (Ukraine) compounds”
